Screening data deposited in PubChem by National Center for Advancing Translational Sciences (NCATS).
Sampled rows, rich in hits. Any-hit rate of the full collection: about 8.7%.
Vaccinia mCherry: qHTS for Stage-Specific Inhibitors of Vaccinia Orthopoxvirus: mCherry Reporter Primary qHTS. actives 0.63% (n = 310,000). Potency, µM (series often up to 36.5 µM), most hits filed as inhibitors. Vaccinia virus mCherry reporter infection, fluorescence; calls by dose curve; tested in A549 cells; also: nearly all actives have a fitted effect of over 35% in size
Pf growth 96h: Primary qHTS for delayed death inhibitors of the malarial parasite plastid, 96 hour incubation; P. falciparum luciferase reporter growth, 96 h; actives 6.9% (n = 320,000); Potency, µM (doses to about 28.7 µM), usual class: inhibitors; AID 504834, 2011
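Infected RBCs, 2% Hct / 0.05% parasitemia final; luciferase-reporter P. falciparum; cpd 96 h, 37 C, 5% CO2; luciferase detection reagent; luminescence.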
Vaccinia Venus: qHTS for Stage-Specific Inhibitors of Vaccinia Orthopoxvirus: Venus Reporter Primary qHTS | Potency, µM (doses to about 36.5 µM), most hits filed as inhibitors | Vaccinia virus Venus reporter expression, fluorescence | actives 0.46% (n = 330,000) | AID 720580, 2013; calls by dose curve; tested in A549 cells; also: nearly all actives have a fitted effect of over 30% in size
Pf growth 48h: Primary qHTS for delayed death inhibitors of the malarial parasite plastid, 48 hour incubation; P. falciparum luciferase growth in erythrocytes, 48 h; Potency, µM (doses to about 28.7 µM), usual class: inhibitors; actives 5.9% (n = 310,000); AID 504832, 2011
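Luminescence readout; reporter = integrated firefly luciferase in P. falciparum. RBC culture at 2% hematocrit, 0.1% parasitemia final, 37 C/5% CO2; decreased signal taken as growth inhibition.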
AMA1 RON2 block: qHTS for Inhibitors of AMA1-RON; Towards Development of Antimalarial Drug Lead: Primary Screen; AlphaScreen AMA1-biotinylated RON2 peptide binding; Potency, µM (doses to about 58.2 µM), usual class: inhibitors; actives 0.2% (n = 360,000); also: nearly all actives have a fitted effect of over 45% in size
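AMA1 (3D7) with his tag at 25 nM final met compounds first, then biotinylated RON2 peptide at 25 nM; detection used donor plus acceptor beads, 10 µg/mL apiece, read by AlphaScreen after 30 min at room temperature.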
Hits are given with their value; – = inactive; ? = inconclusive; · = no result given; [ ] = dose if it differs, or a comment. Unless noted, calls follow the shape of the dose curve; as a rule, active = well fitted curve in the direction sought with a large enough effect; inconclusive = small, poorly fitted or top-dose-only effect, or another doubt; inactive = no such curve, though single readings can be large; an effect the other way counts as inactive or inconclusive.

SMILES | Vaccinia mCherry | Pf growth 96h | Vaccinia Venus | Pf growth 48h | AMA1 RON2 block
Cc1ccccc1CNCc1c(C(=O)O)c(C)n(Cc2ccc(F)cc2Cl)c1C | – | · | – | · | ·
Cc1ccc(CNC2=NCCS2)cc1 | – | 3.3µM | – | ? | –
O=C(CN1CCN(C(=O)c2ccco2)CC1)Nc1cccc(S(=O)(=O)N2CCCC2)c1 | · | 10.4µM | · | ? | –
O=C(CSc1ccsc1[N+](=O)[O-])NCc1ccccc1 | – | 15µM | – | – | –
c1ccc(Oc2nc(-c3cccnc3)nc3ccccc23)cc1 | · | ? | · | 10µM | –
CN(C)S(=O)(=O)c1ccc(S(=O)(=O)N(CC(=O)Nc2ccccc2)CC2CCCO2)cc1 (stereo not drawn) | · | 12µM | – | – | –
COc1ccc(OC)c(N(CC(=O)NC2CCCC2)S(=O)(=O)c2ccc(OC)c(OC)c2)c1 | – | 5.86µM | – | ? | –
CCOC(=O)C1CCN(c2cc3c(cc2NC(=O)c2ccc(Cl)cc2)n(C)c(=O)n3C)CC1 | – | · | – | · | ·
CN(C(=O)c1ccc2c(Cl)c3c(nc2c1)CCC3)c1ccccc1 | – | ? | – | – | –
Cc1cccc(CCNC(=O)C2CCN(c3nc4ccccc4nc3C(F)(F)F)CC2)c1 | – | · | – | · | ·
CCC1C(=O)CC(c2ccc([N+](=O)[O-])cc2)NC1c1ccc([N+](=O)[O-])cc1 (stereo not drawn) | – | – | – | 13.1µM | –
CCN(CC)C(=O)CC(c1ccc(F)cc1)c1ccco1 (stereo not drawn) | · | – | – | ? | –
CCCc1n(CC(O)COC2CCCCC2)c2ccccc2[n+]1C (stereo not drawn) | – | – | – | 4.1µM | –
Cc1ccc2nc(-c3ccncc3)c(Nc3ccc(C(C)C)cc3)n2c1 | – | · | – | · | ·
COc1ccc(/C=C/CN2CCN(CC(C)C)C(CCO)C2)cc1 (stereo not drawn) | – | 4.1µM | – | ? | –
Cc1oc(-c2ccc(C(=O)NCc3ccccc3)cc2)nc1CN1CCc2ccccc21 | – | · | – | · | ·
CC(=O)Nc1ccc(NC(=O)c2c(C)noc2C)cc1 | · | ? | · | 4.65µM | –
COC(=O)c1ccc(/C=C/c2c(-c3ccc(OC)cc3)oc3ccc(N4CCOCC4)cc23)cc1 | ? | 3.7µM | – | ? | –
COc1ccccc1/C=N/N1C(=O)C(CC(=O)Nc2ccc([N+](=O)[O-])cc2OC)SC1=Nc1cccc(C)c1C (stereo not drawn) | · | ? | · | 3.7µM | ·
Cc1ccc(O)c(-c2cc(C(=O)Nc3ccc(S(=O)(=O)Nc4nc(C)cc(C)n4)cc3)[nH]n2)c1 | – | 13µM | – | ? | –
O=S(=O)(O)c1cc(O)ccc1O | – | – | – | – | –
Oc1ccccc1C1=NCCNC(C(F)(F)F)=C1 | – | – | – | – | –
CC1CCN(S(=O)(=O)c2ccc3c(c2)N(CC(=O)NC(C)c2ccccc2)C(=O)CS3)CC1 (stereo not drawn) | – | · | – | · | ·
O=C(COC(=O)c1cc(-c2ccccc2)nc2ccccc12)Nc1ccc2c(c1)OCO2 | · | – | · | – | –
Cc1cccc(N(CC(=O)NCc2ccc3c(c2)OCO3)C(=O)CCC(=O)Nc2ccccn2)c1 | · | – | – | 13µM | –
SMILES | Vaccinia mCherry | Pf growth 96h | Vaccinia Venus | Pf growth 48h | AMA1 RON2 block
Cn1c(=O)c2c(nc(Br)n2Cc2ccccc2Cl)n(C)c1=O | · | ? | – | – | –
O=C1CC(c2ccc(O)c(O)c2)Oc2c1ccc(O)c2O (stereo not drawn) | – | 2.08µM | – | ? | ?
CC1CCN(S(=O)(=O)c2ccc3c(ccc(=O)n3CC(=O)NCc3ccccc3)c2)CC1 | – | · | – | · | ·
CCOC(=O)c1ccccc1NC(=O)CN1CCCN(Cc2cccc(Cl)c2)S1(=O)=O | – | · | – | · | ·
CCC(C)NC(=O)c1cn(CC)c2ccc(S(=O)(=O)N3CCCCCC3)cc2c1=O (stereo not drawn) | – | 13µM | – | ? | –
Cn1c(=O)c2c(nc(SCC(=O)Nc3ccc(F)cc3)n2Cc2ccccc2F)n(C)c1=O | – | · | – | · | ·
CC1(C)C2CCC1(C)C(NC(=O)/C=C/c1ccccc1)C2 (stereo not drawn) | – | – | – | 7.4µM | –
O=C(Nc1cccc(S(=O)(=O)N2CCCCC2)c1)C1CCCN1S(=O)(=O)c1ccccc1F (stereo not drawn) | – | ? | – | 10.4µM | –
Cc1ccc(-c2nnc(Nc3cccc(O)c3)c3ccccc23)cc1S(=O)(=O)NCC1CCCO1 (stereo not drawn) | – | · | – | · | ·
CCOc1ccc(-c2n[nH]c(C)c2Oc2ccc(OC)cc2)c(O)c1 | –[1.46 µM] | · | – | 13µM | –
CC(Oc1ccc2c(c1)c1ccnc3c4ccccc4c(=O)n2c13)C(=O)NCCN1CCOCC1 (stereo not drawn) | – | 4.15µM | ? | 4.65µM | –
CCOc1ccc2nc(SCC(=O)N3c4ccccc4Sc4ccccc43)c(C#N)cc2c1 | – | ? | – | 10µM | –
O=C(O)COc1ccc(C(=O)c2cccs2)c(Cl)c1Cl | · | 3.79µM | · | – | ·
COc1ccc(CC2(C)OC(c3ccc([N+](=O)[O-])cc3)=NN2C(C)=O)cc1 (stereo not drawn) | – | 9.3µM | – | 9.3µM | ?
Cc1ccc(C)c(CN2C(=O)c3ccccc3S(=O)c3ccc(C(=O)N4CCN(c5cccc(Cl)c5)CC4)cc32)c1 (stereo not drawn) | – | · | – | · | ·
CCCOc1cccc(C(=O)Nc2cccc(-c3nc4ncccc4o3)c2C)c1 | – | · | – | · | ·
Cc1c(C(=O)Nc2ccccc2)sc2nc(-c3cc4cc(Cl)ccc4oc3=O)[nH]c(=O)c12 | – | · | – | · | ·
Cc1cc(C(=O)CSc2nnc(-c3ccc(Cl)cc3)n2C)c(C)n1CC1CCCO1 (stereo not drawn) | – | – | – | ? | –
COc1ccc(OC)c(-c2cnc(OC(C)(C)C)nc2OC(C)(C)C)c1 | – | 10µM | ? | 12µM | –
